From PubChem BioAssay AID651658 (Broad Institute, 2012) come the findings set out here.

Where “and” joins values, the source holds several entries; their conditions need not be identical. Equal entries are not always repeated. Screen size: about 340,000 compounds; about 5,100 (1.5%) were called active. Shown is part of a subset that was picked to be rich in actives. A number with no mark means an inactive call.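 Rule for the calls: active = mean Tm shift, scaled 0 neutral to 100 positive control, at about 1.3% or above, every replicate too (limit read from the data); inconclusive = no clear call, values can overlap the other calls; inactive = the rest.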

Fibroblast growth factor 22 (Homo sapiens), sequence (Q9HCT0 whole entry, looked up): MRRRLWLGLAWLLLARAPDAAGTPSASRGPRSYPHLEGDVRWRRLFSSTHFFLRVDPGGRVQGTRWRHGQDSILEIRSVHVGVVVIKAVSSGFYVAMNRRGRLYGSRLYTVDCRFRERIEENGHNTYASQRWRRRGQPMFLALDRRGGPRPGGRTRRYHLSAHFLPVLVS

The test has as its target Fibroblast growth factor 22 (Homo sapiens) (UniProt Q9HCT0). The experiment in a line: binders of human FGF22 protein, primary screen, FGF22 synaptogenesis inhibitor project, biophysical, thermal shift, single point (AID 651658). Particulars: recombinant FGF22 thermal shift, SYPRO orange fluorescence; at 9.99 µM; stronger effect = higher value; percent of sucrose octasulfate shift, DMSO zero.
Take `C(=N\Nc1ccc2ccccc2n1)/c1ccc2c(c1)OCO2`: the activity (Tm shift, normalised) is 41.5%.
The figure for `CNC[C@H]1Oc2ccc(NC(=O)C3CCCCC3)cc2C(=O)N([C@H](C)CO)C[C@@H]1C` is -0.27%.
Under `C/C(COc1ccccc1)=N\NC(=O)c1nnn(-c2nonc2N)c1-c1ccc(C)cc1` stands 43.2% (active).
Regarding `CC(C)(C)C(=O)NCCCNc1ccc([N+](=O)[O-])cc1`, the activity (Tm shift, normalised) is 43.5% (active).
Under `COc1cccc(NC(=O)C/C(C)=N/NC(=O)C2CCCCC2)c1` stands -0.252%; under `O=C(c1cccc([N+](=O)[O-])c1)N1CCN(Cc2ccccc2)CC1`, 0.006%.
Under `COc1ccc(CCNC(=O)c2c(C)nn(-c3ccccc3)c2Cl)cc1` stands 0.155%.
Under `O=C(C[C@H]1CC[C@H]2[C@@H](COC[C@H](O)CN2S(=O)(=O)c2cccc(Cl)c2)O1)Nc1ccccc1` stands 1.27% (active).
For `CCn1c(-c2ccncc2)n[nH]c1=S`, the activity (Tm shift, normalised) was 0.117%.
The figure for `C[C@@H]1CN([C@H](C)CO)C(=O)c2cc(NC(=O)c3ccncc3)ccc2O[C@@H]1CN(C)C(=O)Nc1ccc(F)cc1` is -0.074%; for `CNS(=O)(=O)c1ccc(NC(=O)Nc2ccc3c(c2)OCO3)cc1` it is -0.016%; for `O=C(CSc1ccc(-c2ccccc2)nn1)NCC1CCCO1` (stereo not given) it is -0.177%.
The figure for `COc1ccc(S(=O)(=O)Nc2ccc3c(c2)C(=O)N([C@@H](C)CO)C[C@H](C)[C@H](CN(C)Cc2ccc(C(=O)O)cc2)OCCCC[C@@H](C)O3)cc1` is 2.26% (active).
The figure for `CCOc1ccc(S(=O)(=O)NCCC(=O)N2CCCCCCC2)cc1` is 0.162%.
For `CN(C)C(=O)C[C@@H]1CC[C@H]2[C@@H](COC[C@H](O)CN2S(=O)(=O)c2ccccc2)O1`, the activity (Tm shift, normalised) is -0.015%.
Turning to `COc1cccc(S(=O)(=O)N(C)C[C@@H]2Oc3cc(C4=CCCCC4)ccc3S(=O)(=O)N([C@H](C)CO)C[C@H]2C)c1`, the activity (Tm shift, normalised) was 0.057%.
The figure for `CCC(=O)Nc1ccc2c(c1)C(=O)N(C)[C@@H]1CC[C@@H](CC(=O)NCc3ccccc3Cl)O[C@H]1CO2` is -0.111%.
The figure for `O=C1OCC2=C1C(c1ccccc1)CC(=O)N2c1cccc(F)c1` (stereo not given) is 43.2% (active).
The figure for `COCC(=O)N(C)C[C@H]1Oc2cc(C#C[C@@H](C)O)ccc2S(=O)(=O)N([C@@H](C)CO)C[C@@H]1C` is 0.023%; for `COc1ccc([Si](C)(C)[C@@H]2[C@@H](CCO)O[C@]3(C(=O)N(Cc4ccccc4)c4ccc(N5CCC5=O)cc43)[C@H]2C)cc1` it is 1.09%; for `CCS(=O)(=O)N1CCC2(CC1)CN(Cc1ccc3c(c1)OCO3)[C@H](CO)c1[nH]c3cc(OC)ccc3c12` it is 0.042%.
`Cc1ccccc1S(=O)(=O)N[C@H]1CC[C@@H](CCn2cc(Cc3ccccc3)nn2)O[C@H]1CO`: the activity (Tm shift, normalised) was -0.039%.
Take `C[C@H](CO)N1C[C@H](C)[C@H](CN(C)Cc2ccncc2)Oc2ncc(C#CCC3CCCCC3)cc2C1=O`: the activity (Tm shift, normalised) was -0.367%.
Under `CCCNC(=O)Nc1ccc2c(c1)C(=O)N(C)[C@H]1CC[C@H](CC(=O)NCC3CCCCC3)O[C@@H]1CO2` stands -0.32%; under `C[C@H]1CCCCO[C@@H](CN(C)Cc2ccccc2)[C@@H](C)CN([C@@H](C)CO)C(=O)c2cc(NC(=O)CCCN(C)C)ccc2O1`, -0.026%; under `C[C@@H]1CN([C@H](C)CO)C(=O)c2cc(NS(=O)(=O)c3cn(C)cn3)ccc2O[C@@H](C)CCCCO[C@@H]1CN(C)C(=O)CCC(F)(F)F`, -0.484%.
`COc1ccc2c3c([nH]c2c1)[C@H](CO)N(C(=O)C1CCCCC1)CC31CCN(C(=O)c2ccncc2)CC1`: the activity (Tm shift, normalised) was -0.034%.
As to `O=C(CN1C(=O)NC2(CCCCCC2)C1=O)NCc1ccc(F)cc1`, the activity (Tm shift, normalised) is 0.013%.
Under `O=C(Nc1cccc(Cl)c1)c1cc([N+](=O)[O-])ccc1N1CCN(CCO)CC1` stands 0.039%.
The figure for `COc1ccc2c3c(n(C)c2c1)[C@@H](CO)N(C(=O)Nc1ccc(F)cc1)CC31CCN(C(=O)c2cccnc2)CC1` is -0.306%; for `Cc1noc(C)c1NC(=O)N(C)C[C@H]1OCCCC[C@H](C)Oc2ccc(NC(=O)Cc3ccccc3)cc2C(=O)N([C@H](C)CO)C[C@@H]1C` it is 1.07%.
For `O=C(c1ccncc1)N1C[C@H]2[C@@H](c3ccccc31)[C@H](CO)N2C(=O)Nc1ccc(F)cc1`, the activity (Tm shift, normalised) was -0.662%.
Under `COC(=O)[C@@H]1[C@@H](CO)[C@@H]2Cn3c(ccc(-c4ccc(OC)cc4)c3=O)[C@@H]2N1C` stands 0.199%; under `CC(=O)Cc1nsc(NC(=O)c2ccc(Cl)cc2Cl)n1`, 44.2% (active).
The figure for `Cc1ccc(S(=O)(=O)N(C)C[C@@H]2OCCCC[C@@H](C)Oc3ccc(NS(=O)(=O)c4ccc(F)cc4)cc3C(=O)N([C@H](C)CO)C[C@H]2C)cc1` is -0.311%.
The figure for `O=C(Cc1ccccn1)NCC[C@H]1CC[C@H](NC(=O)Nc2ccc(F)cc2)[C@@H](CO)O1` is 0.059%; for `C=CCN1C2CCCC1CC(NC(=S)Nc1cccc(OC)c1)C2` (stereo not given) it is 43.2% (active); for `Cc1ccccc1-c1ccc2c(c1)O[C@H](CN(C)Cc1ccc(C(=O)O)cc1)[C@@H](C)CN([C@H](C)CO)S2(=O)=O` it is -0.18%.
As to `C[C@@H]1CN([C@@H](C)CO)C(=O)c2cc(NC(=O)CCCCCC(=O)Nc3ccccc3N)ccc2O[C@@H](C)CCCCO[C@@H]1CN(C)CC1CCCCC1`, the activity (Tm shift, normalised) is -0.209%.
The figure for `C[C@H]1CCCCO[C@@H](CN(C)C(=O)Cc2ccccc2)[C@@H](C)CN([C@@H](C)CO)C(=O)c2cc(NC(=O)c3ccccc3)ccc2O1` is -0.058%; for `C[C@H](CO)N1C[C@H](C)[C@H](CN(C)Cc2ccccc2)OCCCC[C@H](C)Oc2ccc(NC(=O)CCC(F)(F)F)cc2C1=O` it is -0.091%; for `Cc1ccn2c(=O)c(NC(=O)c3cccc4ccccc34)c(C)nc2c1` it is -0.089%.
The figure for `Cc1cnc(C(=O)OCC(=O)NCCCc2ccccc2)cn1` is 0.133%; for `N#CCC(=O)NC(=O)NCC1CC1` it is 45.2% (active); for `O=C(NCC[C@@H]1CC[C@H](NC(=O)C2CC2)[C@@H](CO)O1)c1cc(Cl)cc(Cl)c1` it is -0.053%.
Under `CSc1ccccc1NC(=O)CN(C)CC(=O)Nc1cccc(Br)c1` stands -0.022%; under `CO[C@H]1CN(C)C(=O)c2ccc(NC(=O)c3ccno3)cc2OC[C@@H](C)N(S(C)(=O)=O)C[C@H]1C`, 0.142%.
For the compound `CC(C)NC(=O)Nc1ccc2c(c1)C(=O)N([C@H](C)CO)C[C@H](C)[C@H](CN(C)C(=O)CCC(F)(F)F)OCCCC[C@H](C)O2`, the activity (Tm shift, normalised) is -0.429%.
Under `CC[N+]1(CC)CC2=Cc3ccccc3CC2C1` (stereo not given) stands 43.3% (active); under `CCCNC(=O)Nc1ccc2c(c1)OC[C@@H](C)N(CCC)C[C@H](C)[C@@H](OC)CN(C)C2=O`, 0.109%; under `Cc1ccccc1-c1ccc2c(c1)O[C@H](CN(C)C)[C@H](C)CN([C@@H](C)CO)S2(=O)=O`, 0.074%.
Under `CC(C)NC(=O)N[C@@H]1CC[C@@H](CCNS(=O)(=O)Cc2ccccc2)O[C@@H]1CO` stands -0.299%; under `COc1ccc2c(C)cc(SCC(=O)NCC3CCCO3)nc2c1` (stereo not given), 0.011%; under `O=C(CN1C(=O)NC2(CCCC2)C1=O)NCC1CCCO1` (stereo not given), 43.3% (active).
As for `c1cc(-c2ccc3[nH]ccc3c2)n2ccnc2c1`, the activity (Tm shift, normalised) is 43.4% (active).
The figure for `CCCN1C[C@@H](C)[C@@H](OC)CN(C)C(=O)c2ccc(NC(=O)Nc3cccc(F)c3)cc2OC[C@@H]1C` is -0.405%; for `CC1CN(C(=O)c2cccc(NS(=O)(=O)c3ccc(Br)cc3)c2)CC(C)O1` (stereo not given) it is 0.103%.
Under `Cc1ccc(C(=O)C[n+]2cc(-c3ccccc3)n3c2CCCCC3)cc1` stands 44.4% (active); under `COC(=O)Cc1c(-c2[nH]c3ccccc3c2CC(=O)OC)[nH]c2ccccc12`, -0.112%.
Consider `Cc1ccc(S(=O)(=O)N(C)C[C@@H]2OCCCC[C@@H](C)Oc3ccc(NS(=O)(=O)c4ccccc4)cc3C(=O)N([C@H](C)CO)C[C@@H]2C)cc1`, for which the activity (Tm shift, normalised) was -0.059%.
The figure for `CC1CN(C(=O)COC(=O)c2cccc(NS(=O)(=O)c3ccccc3)c2)CC(C)O1` (stereo not given) is 43% (active); for `CC(=O)C12CC(C)=C(C)CC1CC1C3CCC4=CC(=O)CCC4(C)C3CCC12C` (stereo not given) it is -0.095%; for `O=C(NCC1CC1)[C@H]1[C@H](CO)[C@H]2Cn3c(ccc(/C=C/c4ccccc4)c3=O)[C@@H]1N2C(=O)C1CCC1` it is 0.006%.
`O=C(Nc1cccc(F)c1)NC1CCCCCCC1`: the activity (Tm shift, normalised) is 0.32%.
The figure for `O=C(Nc1cccc2ccccc12)c1[nH]c(-c2ccccc2)c2c1C(=O)N(C1CC1)C2=O` is -0.298%; for `COc1ccc(C(=O)OCc2cc(=O)n3ccsc3n2)cc1F` it is 44% (active).
`CCNC(=O)C[C@@H]1CC[C@@H](NC(=O)NC2CCCCC2)[C@H](CO)O1`: the activity (Tm shift, normalised) is -0.281%.
Under `COc1ccc2c3c(n(C)c2c1)[C@@H](CO)N(C(=O)C1CC1)CC31CN(C(=O)C2CCOCC2)C1` stands -0.006%; under `COc1ccc(-c2ccccc2[C@H]2[C@@H](CO)N(C(=O)C3CCC3)[C@H]2C#N)cc1`, -0.131%; under `CC(C)CC(=O)Nc1ccc(Cc2ccncc2)cc1`, -0.02%.
The figure for `CS(=O)(=O)c1ccc2nc(NC(=O)c3ccc(Cl)nc3)sc2c1` is 1.36% (active).
For `C[C@H](CO)N1C[C@H](C)[C@@H](CN(C)C(=O)Cc2ccncc2)Oc2ncc(C3=CCCCC3)cc2C1=O`, the activity (Tm shift, normalised) is 0.188%.
The figure for `CCCC#Cc1cnc2c(c1)C(=O)N([C@H](C)CO)C[C@H](C)[C@H](CN(C)C(=O)c1cnccn1)O2` is -0.197%; for `CCN1CCN(C(=O)CSc2ccc(C)cc2)CC1` it is -0.037%; for `COc1ccc(CNC(=O)C2CCN(S(C)(=O)=O)CC2)cc1` it is 43.4% (active).
For `O=C(N[C@H]1CC[C@H](CC(=O)N2CCCCC2)O[C@@H]1CO)c1cccc(F)c1`, the activity (Tm shift, normalised) was -0.194% and -0.138%.
In the case of `COc1ccc(-c2ccc3c(c2)[C@H]2[C@H](CCN2C(=O)C2CCOCC2)[C@H](CO)N3C)cc1`, the activity (Tm shift, normalised) is -0.244%.
Under `Cc1cc(/C=N/NC(=O)c2cccnc2)c(C)n1CC(C)C` stands 43% (active); under `O=[N+]([O-])c1cc2ccccc2nc1-c1ccccc1`, 42.3%.
Under `COc1cccc(/C=C2/SC(=S)N(CC(=O)NC3C=CS(=O)(=O)C3)C2=O)c1` (stereo not given) stands -0.111%.
